CBFb-RUNX1 inh – CBF-beta/RUNX1 interaction disruption | Q01196+Q13951 | 230,000 tested, under 10 active | AlphaScreen CBFb-His/RUNX1-biotin binding, biochemical | Potency, µM (titrated, usually from 59.8 µM), for inactives: top-dose activity, negative = inhibition, actives largely listed as inhibitors; note: % of control where 0% means no effect
Target sequence (Q01196 whole entry, looked up): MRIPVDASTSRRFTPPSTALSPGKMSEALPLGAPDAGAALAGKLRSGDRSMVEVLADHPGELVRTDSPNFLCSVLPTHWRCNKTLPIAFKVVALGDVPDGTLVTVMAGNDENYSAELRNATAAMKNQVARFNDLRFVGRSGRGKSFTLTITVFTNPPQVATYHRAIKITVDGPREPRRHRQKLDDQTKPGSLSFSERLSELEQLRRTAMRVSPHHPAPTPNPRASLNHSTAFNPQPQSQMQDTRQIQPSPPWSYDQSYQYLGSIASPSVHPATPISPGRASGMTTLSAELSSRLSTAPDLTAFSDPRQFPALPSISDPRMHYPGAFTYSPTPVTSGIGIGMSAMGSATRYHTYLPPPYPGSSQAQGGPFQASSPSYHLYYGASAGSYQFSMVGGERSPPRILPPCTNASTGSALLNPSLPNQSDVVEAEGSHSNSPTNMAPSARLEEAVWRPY
Target sequence (Q13951 whole entry, looked up): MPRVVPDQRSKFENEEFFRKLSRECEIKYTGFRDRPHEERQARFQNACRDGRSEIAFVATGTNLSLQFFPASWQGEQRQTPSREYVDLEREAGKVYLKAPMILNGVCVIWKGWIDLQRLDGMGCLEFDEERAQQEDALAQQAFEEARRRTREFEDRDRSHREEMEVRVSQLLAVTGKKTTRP
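CBF-beta (His) and RUNX1 (biotin), 30 nM each; 20 min preassociation; + compound, 15 min; + beads 50 ng each (Ni, streptavidin), 90 min; RT; AlphaScreen read.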
Tau fibril FP – inhibitors of human tau fibril formation | P10636 | Potency, µM (series often up to 57.7 µM), inactives show at the highest dose activity, negative = inhibition, hits mostly inhibitors | K18 P301L tau heparin fibrillization, Alexa594 FP, 6 h | 280,000 compounds, 0.39% hits | AID 1468; note: potency is the fitted concentration of half-maximal effect; % is set by controls: 0 for no effect and ±100 for the full control effect; nearly all actives have a fitted effect of over 55% in size
Target sequence (P10636 561-689 P618L limits assumed): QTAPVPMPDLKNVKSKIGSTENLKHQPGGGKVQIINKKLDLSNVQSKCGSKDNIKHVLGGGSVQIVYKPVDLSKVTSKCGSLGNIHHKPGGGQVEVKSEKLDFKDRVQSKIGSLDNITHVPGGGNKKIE
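FP of Alexa 594-tau after heparin (20 uM) induction. Substrate: human K18 P301L, 15 uM unlabeled, 0.24 uM labeled. Buffer 100 mM sodium acetate pH 7. 6 hr, 37 C.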
KDM4E inh – blocks human JMJD2E demethylase activity | B2RXH2 | 230,000 compounds, 1.6% hits | Potency, µM (series often up to 57.1 µM), for inactives: at the highest dose activity change, negative = inhibition, usual class: inhibitors | JMJD2E catalytic domain, FDH-coupled NADH fluorescence (FDH is formaldehyde dehydrogenase) | AID 2147; active = well fitted inhibition curve with a large enough effect, not every such curve was filed as active; inconclusive = small, poorly fitted or top-dose-only effect, or another doubt; inactive = no such curve, though single readings can be large or run the other way;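 note: potency is the fitted concentration of half-maximal effect; 0% = wells with enzyme and -100% = buffer wells without enzyme; nearly all actives have a fitted effect of over 50% in size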
Lamin A splicing – LMNA splicing modulation | HeLa LMNA splicing GFP/RFP minigene ratio, 48 h | Potency, µM (top dose mostly 46.1 µM), for inactives: top-dose ratio change, negative = inhibition, actives largely listed as inhibitors | 200,000 compounds, 0.01% hits; active = well fitted inhibition curve with a large enough effect in the signal ratio, with a control signal flat, not every such curve was filed as active; inconclusive = small, poorly fitted or top-dose-only effect, or effect the other way, or a change in a side signal; the % refers to the signal ratio; note: potency is the fitted concentration of half-maximal effect; % is set by controls: 0 for no effect and ±100 for the full control effect
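Read-out is the ratio of GFP to DsRed2 object intensity, acquired by 488 nm laser-scanning cytometry on HeLa lamin A-EGFP minigene reporter cells. Compound incubation 48 hrs at 37 °C in Opti-MEM with 2% FBS; DMSO 0.5% final.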
Tau fibril ThT – blocks human tau fibril formation measured by thioflavin T; recombinant tau K18 P301L, heparin-induced fibrillization, ThT fluorescence; P10636; 270,000 compounds, 2.1% hits; Potency, µM (highest dose often 57.4 µM), without a hit: at the top dose activity, negative = inhibition, actives largely listed as inhibitors; note: potency is the fitted concentration of half-maximal effect; % is set by controls: 0 for no effect and ±100 for the full control effect; nearly all actives have a fitted effect of over 55% in size
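Using a mix of unlabeled (15 uM) and Alexa 594-labeled (0.24 uM) tau K18 P301L, heparin-triggered fibrillization over 6 hr at 37 C was scored by ThT fluorescence.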
Tau fluor cs – counter-screen for tau fibril formation inhibitors; 280,000 compounds, 0.93% hits; tau K18 P301L (four-repeat tau fragment) Alexa594 fluorescence, heparin fibrillization; Potency, µM (titrated, usually from 57.7 µM), without a hit: at the top dose activity change, negative = decrease; note: potency is the fitted concentration of half-maximal effect; % is set by controls: 0 for no effect and ±100 for the full control effect; nearly all actives have a fitted effect of over 55% in size
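Human K18 P301L tau (15 uM unlabeled plus 0.24 uM Alexa 594-labeled, final) in 100 mM sodium acetate pH 7 was mixed with compound and 20 uM heparin and incubated 6 hr at 37 C.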
* marks the source's active call; other numbers are inactive results; ? = inconclusive; / = no result given; ! = repeats disagree; [ ] = remark or other dose. The list is not random: actives were taken first. Their share in the collection is about 3.2%. Unless noted, calls come from the whole dose curve; as a rule, active = well fitted curve in the direction sought with a large enough effect; inconclusive = small, poorly fitted or top-dose-only effect, or another doubt; inactive = no such curve, though single readings can be large; an effect the other way counts as inactive or inconclusive.

SMILES	CBFb-RUNX1 inh	Tau fibril FP	KDM4E inh	Lamin A splicing	Tau fibril ThT	Tau fluor cs
Cc1cc(N)n2ncc(-c3ccc(Cl)cc3)c2n1	8%	?	?	10%	?	14µM*[quencher]
CC(=O)OC1CC[C@]2(C)C(CC(OC(C)=O)[C@]3(C)C2CC[C@@]2(C)C(c4ccoc4)OC(=O)C4O[C@]432)C1(C)C (stereo partly specified)	6%	-4%	-6%	/	-7%	-5%
O=C(Nc1ccc(N2CCN(C(=O)c3ccc(Cl)cc3)CC2)cc1)c1ccc(Br)o1	-23%	14%	0%	?	?	?
CC1CC=CC2C1C(=O)N(Cc1ccccc1)C2c1ccc2ccccc2c1Br (stereo unspecified)	20%	/	/	/	/	/
COCCCNC(=O)c1c[nH]c2ccc(S(=O)(=O)N3CCc4ccccc43)cc2c1=O	-6%	28µM*	-1%	/	10%	?
O=C(Nc1ccccc1)C1=C(c2ccccc2)S(=O)(=O)CCS1(=O)=O	5%	22µM*	-1%	?	28µM*	-20%
N/C(=C\C(=O)c1cc(Cl)ccc1O)C(Cl)(Cl)Cl	-10%	?	-2%	/	18µM*	-25%
CCOC(=O)C1(N(CC)CC)Sc2cc(C)ccc2NC1=O (stereo unspecified)	-4%	-5%	-6%	2%	-5%	-17%
CCN(C(=O)CN1C(=O)c2ccccc2Sc2ccc(C(=O)OC)cc21)c1cccc(C)c1	/	6%	/	?	-4%	5%
O=C(NCCn1cc(SCc2ccc(F)cc2)c2ccccc21)c1cccs1	/	-5%	/	/	?	7.9µM*[quencher]
O=C1C2=C(Nc3ccccc3SC2c2ccccc2C(F)(F)F)c2ccccc21 (stereo unspecified)	/	13µM*	/	/	?	?
COc1cc(/C=N/Nc2nc(Nc3ccccc3)nc(-n3nc(C)cc3C)n2)cc(OC)c1OC	-6%	11%	3%	?	?	?
CCC(=Nc1ccccc1OC)C1=C(O)CC(c2ccccc2)CC1=O (stereo unspecified)	-2%	4%	1%	/	0%	-10%
Cc1cccc(NC(=O)CSc2nc(-c3cccs3)cc(C(F)(F)F)c2C#N)c1C	/	-6%	/	/	4%	1%
O=C(/C=C/Nc1ccccc1Oc1ccccc1)c1ccco1	0%	-10%	-8%	/	?	?
OCC1OC(C#Cc2ccccc2)C=CC1O (stereo unspecified)	1%[13.1 µM]	-5%[11.6 µM]	/	/	?	-17%[11.6 µM]
Nc1ccc(C(=O)NCC(=O)O)cc1	?	?	?	-1%	32µM*	?
Cc1cc(C)n2[nH]c(=O)c(N=Nc3ccccc3)c2n1	-4%	4%	?	2%	?	1%
CCN1CCN(Cc2ccc(NC(=O)c3cc(NC(=O)c4cncc(-c5ccc(C#N)cc5)c4)cc(OC)c3)cc2C(F)(F)F)CC1	?	8.9µM*	?	/	-1%	?
Cc1ccnc(NC(c2cccnc2)c2ccc3cccnc3c2O)c1 (stereo unspecified)	/	-6%	5.6µM*	/	?	-14%
CCc1cccc2cc(C(O)CNC(C)(C)C)oc12 (stereo unspecified)	-11%	/	/	/	/	/
COc1cc(/C=N/N(C)c2ccccc2)cc(Cl)c1O	-19%	?	-2%	?	?	14µM*[quencher]
OC[C@@H](O)C(O)[C@H](O)[C@@H](O)CO (stereo partly specified)	8%	/	/	/	/	/
Cc1cccc(NCc2nnc3n2CCCCC3)c1C	/	1%	/	?	7%	3%
CCOC(=O)c1c(-c2ccccc2)csc1NC(=O)c1ccc(N2C(=O)CCC2=O)cc1	-10%	-5%	-4%	1%	0%	-12%
SMILES	CBFb-RUNX1 inh	Tau fibril FP	KDM4E inh	Lamin A splicing	Tau fibril ThT	Tau fluor cs
Cc1ccc(S(=O)(=O)NCC(=O)N/N=C/c2ccccc2O)cc1	-5%	-12%	25µM*	?	-6%	-21%
Cc1ccc2nc(SCCCCOc3ccccc3)[nH]c2c1	20%	-12%	4%	?	?	?
Oc1ccc(N=Nc2ccc3c(c2)OCCO3)c2cccnc12	/	?	?	/	2µM*	?
O=C(NCC(c1ccc2c(c1)OCO2)N1CCOCC1)c1ccccc1F (stereo unspecified)	/	9%	/	4%[46 µM]	7%	8%
COc1ccc2c(c1)C(=O)[C@H](OC(=O)Nc1cc(OC)c(OC)c(OC)c1)[C@@H](c1ccc(OC)c(Br)c1)O2	-14%	9%	10%	/	-9%	-18%
Cc1cc(NC(=O)Nc2ccc3c(ccn3C)c2)sn1	-19%	?	-10%	?	?	13µM*[quencher]
CNc1ccc(C(=O)Oc2cc(O/N=[N+](\[O-])N(C)C)c([N+](=O)[O-])cc2[N+](=O)[O-])cc1	-5%	/	/	/	/	/
CCn1c(C)nc2cc(C(=O)N=Nc3c(O)[nH]c4c(C)cc(C)cc34)ccc21	-2%	-12%	3%	-7%	7.1µM*	-26%
CC(C)N=c1scc(-c2ccco2)n1/N=C/c1ccc(O)c(O)c1	?	?	?	?	14µM*	14µM*[quencher]
O=c1c(OC2OC(CO)C(O)C(O)C2OC2OC(CO)C(O)C(O)C2O)c(-c2ccc(O)cc2)oc2cc(O)cc(O)c12 (stereo unspecified)	-22%	-1%	28µM*	/	-5%	-11%
O=C(O)c1ccc(NC2=C/C(=N/S(=O)(=O)c3ccccc3)c3ccccc3C2=O)cc1	?	?	-20%	?	14µM*	?
COc1cccc(/C=N/NC(=O)c2ccc([N+](=O)[O-])cc2Cl)c1O	?	-2%	14µM*	?	?	-23%
CCOc1ccccc1NC(=O)CN1C=NS(=O)(=O)c2ccccc21	/	-1%	/	?	-8%	-17%
CCC(C)C(=O)Nc1nc(C)c(-c2csc(Nc3ccccc3OC)n2)s1 (stereo unspecified)	-20%	16%	-27%	?	?	13µM*[quencher]
Cc1ccc(NC(=O)N2CCN(Cc3nc4ccc(C)cc4o3)CC2)cc1	/	5%	/	-9%[46 µM]	-6%	-2%
O=C(COc1ccc(Cl)cc1)NCCc1csc(-c2cccc(F)c2)n1	/	4%	/	-12%[46 µM]	-10%	-2%
COc1ccc(Nc2nc(N)nc(CSC(=S)N3CCCCC3C)n2)cc1 (stereo unspecified)	-6%	10%	-4%	/	?	10µM*[quencher]
CCOC(=O)c1c(C)[nH]c(C)c1S(=O)(=O)NCC(=O)Nc1cccc(C(F)(F)F)c1	/	1%	/	/	4%	-15%
CC(C)C[C@H](NC(=O)[C@H](CO)NC(=O)CNC(=O)[C@H](CCCCN)NC(=O)[C@H](CCCN=C(N)N)NC(=O)[C@H](C)NC(=O)[C@H](Cc1ccccc1)NC(=O)[C@@H](N)CCCN=C(N)N)C(=O)N[C@@H](CCCN=C(N)N)C(=O)N[C@@H](CCC(N)=O)C(=O)N[C@@H](CCCCN)C(=O)N[C@@H](CC(N)=O)C(=O)N[C@H](C(=O)O)C(C)C	7%	/	/	/	/	/

Compound activity: PubChem, National Center for Advancing Translational Sciences (NCATS)
